This is part of a sample that, as a whole, favours compounds with a hit. Of some 83,000 tested, about 20% had one in any assay.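 Note: values are percent growth. 100 is the growth of untreated cells, values between 100 and 0 indicate rising inhibition; between -100 and 0 indicates cell death.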 The source made the active and inactive calls. How the source made its calls: active means growth percent below 10; inactive means the rest.
How the values were obtained:
Experiment in all cases: NCI-60 one-dose screen, 48 h (100 = growth as untreated, 0 = no growth, -100 = all killed)
Details in all cases: 10 µM unless noted
NCI-H23 lung = tested on: NCI-H23 lung
NCI-H226 lung = tested on: NCI-H226 lung
NCI-H322M lung = tested on: NCI-H322M lung
HOP-62 NSCLC = tested on: HOP-62 NSCLC
NCI-H460 lung = tested on: NCI-H460 lung
HOP-92 NSCLC = tested on: HOP-92 NSCLC
NCI-H522 lung = tested on: NCI-H522 lung
A549/ATCC NSCLC = tested on: A549/ATCC NSCLC
786-0 renal = tested on: 786-0 renal
COLO 205 colon = tested on: COLO 205 colon
DU-145 prostate = tested on: DU-145 prostate
K-562 leukemia = tested on: K-562 leukemia
MALME-3M melanoma = tested on: MALME-3M melanoma
MDA-MB-231 breast = tested on: MDA-MB-231 breast
RXF 393 renal = tested on: RXF 393 renal
SF-268 CNS = tested on: SF-268 CNS
SF-539 CNS = tested on: SF-539 CNS
UACC-257 melanoma = tested on: UACC-257 melanoma
M14 melanoma = tested on: M14 melanoma
SF-295 CNS = tested on: SF-295 CNS

Measured: growth

O=C(CI)Nc1ccc(O)c2ccccc12
active: NCI-H23 lung -7.45% | NCI-H226 lung -13.1% | HOP-92 NSCLC -24.8% | NCI-H522 lung -79.4% | 786-0 renal -22.5% | COLO 205 colon -85.6% | K-562 leukemia -16.2% | MALME-3M melanoma -14% | MDA-MB-231 breast -11.8% | RXF 393 renal -89.7% | SF-268 CNS -0.419% | SF-539 CNS -28.6% | M14 melanoma -58.9%
inactive: NCI-H322M lung 104% | HOP-62 NSCLC 46.9% | NCI-H460 lung 32.5% | A549/ATCC NSCLC 64.8% | DU-145 prostate 41.9% | UACC-257 melanoma 10.7%

Cn1cnc2c1c(=O)n(CCC(=O)Nc1ccc(F)cc1)c(=O)n2C
inactive: NCI-H23 lung 95.8% | NCI-H226 lung 106% | NCI-H322M lung 107% | HOP-62 NSCLC 100% | NCI-H460 lung 108% | HOP-92 NSCLC 96.4% | NCI-H522 lung 87.3% | A549/ATCC NSCLC 89.1% | 786-0 renal 94.8% | COLO 205 colon 104% | DU-145 prostate 103% | K-562 leukemia 108% | MALME-3M melanoma 97.1% | MDA-MB-231 breast 101% | RXF 393 renal 116% | SF-268 CNS 105% | SF-295 CNS 102% | SF-539 CNS 101% | M14 melanoma 101%

COc1ccc2c(c1)C/C(=C\c1cc(-c3ccc4c(c3)OCO4)n[nH]1)C2=O
inactive: NCI-H23 lung 111% | NCI-H226 lung 86.5% | NCI-H322M lung 113% | HOP-62 NSCLC 102% | NCI-H460 lung 92.6% | HOP-92 NSCLC 87.2% | NCI-H522 lung 105% | A549/ATCC NSCLC 95.7% | 786-0 renal 106% | COLO 205 colon 105% | DU-145 prostate 112% | K-562 leukemia 60.1% | MALME-3M melanoma 112% | MDA-MB-231 breast 79.7% | RXF 393 renal 95.6% | SF-268 CNS 106% | SF-539 CNS 92.4% | UACC-257 melanoma 103% | M14 melanoma 97.2%

Fc1ccc(Nc2nc(Nc3ccc(-c4nc5ccccc5[nH]4)cc3)nc(N3CCCC3)n2)cc1
active: K-562 leukemia -38.8% | M14 melanoma -58.3%
inactive: NCI-H23 lung 75.1% | NCI-H226 lung 79.9% | NCI-H322M lung 96% | HOP-62 NSCLC 78.6% | NCI-H460 lung 70.4% | HOP-92 NSCLC 64.4% | NCI-H522 lung 78.8% | A549/ATCC NSCLC 61.2% | 786-0 renal 85.2% | COLO 205 colon 86% | DU-145 prostate 93.3% | MALME-3M melanoma 85.7% | MDA-MB-231 breast 61.6% | RXF 393 renal 77.8% | SF-268 CNS 91.2% | SF-295 CNS 90.9% | SF-539 CNS 81.6%

COC(=O)[C@]12CC[C@@H](C)[C@H](C)[C@@H]1C1=CC[C@@H]3[C@@]4(C)C[C@@H](OC(C)=O)[C@H](O)[C@@](C)(COC(C)=O)[C@@H]4[C@H](O)C[C@@]3(C)[C@]1(C)CC2
active: NCI-H23 lung -83.3% | NCI-H226 lung -57.8% | NCI-H322M lung -92.6% | HOP-62 NSCLC -84% | NCI-H460 lung -86.9% | HOP-92 NSCLC -67.4% | NCI-H522 lung -81.6% | A549/ATCC NSCLC -86.2% | 786-0 renal -81.9% | COLO 205 colon -81.3% | DU-145 prostate -91.9% | K-562 leukemia -10.7% | MALME-3M melanoma -70.5% | MDA-MB-231 breast -68% | RXF 393 renal -79.2% | SF-268 CNS -71.9% | SF-295 CNS -91.8% | SF-539 CNS -85.1% | M14 melanoma -73.3%

COc1cc(-c2nc(-c3ccccc3)c(-c3ccccc3)[nH]2)cc(OC)c1O
inactive: NCI-H226 lung 48.9% | NCI-H322M lung 13% | HOP-92 NSCLC 38.2% | 786-0 renal 19.3%
active: NCI-H23 lung -31.9% | HOP-62 NSCLC -26.5% | NCI-H460 lung -37.5% | NCI-H522 lung -23% | A549/ATCC NSCLC -30.9% | COLO 205 colon -73.8% | DU-145 prostate -23.5% | K-562 leukemia 3.86% | MALME-3M melanoma -28.9% | MDA-MB-231 breast 0.0647% | RXF 393 renal -48.8% | SF-268 CNS 4.5% | SF-539 CNS 0.938% | UACC-257 melanoma 6.33% | M14 melanoma -18.8%

c1ccc(C2Cc3ccccc3C2=NC2CCCCC2)cc1 (stereo not given)
inactive: NCI-H23 lung 98.1% | NCI-H226 lung 100% | NCI-H322M lung 102% | HOP-62 NSCLC 113% | NCI-H460 lung 116% | HOP-92 NSCLC 68.4% | NCI-H522 lung 88.8% | A549/ATCC NSCLC 103% | 786-0 renal 97.5% | COLO 205 colon 115% | DU-145 prostate 115% | K-562 leukemia 99.6% | MALME-3M melanoma 116% | MDA-MB-231 breast 97.2% | RXF 393 renal 110% | SF-268 CNS 102% | SF-539 CNS 89.3% | UACC-257 melanoma 110% | M14 melanoma 91.7%

COc1ccc2c(c1)C/C(=C\c1cc(-c3cc(OC)c(OC)c(OC)c3)n[nH]1)C2=O
inactive: NCI-H23 lung 90.2% | NCI-H226 lung 82.3% | NCI-H322M lung 93.9% | HOP-62 NSCLC 103% | NCI-H460 lung 106% | HOP-92 NSCLC 79.1% | NCI-H522 lung 60.6% | A549/ATCC NSCLC 92.9% | 786-0 renal 95.9% | COLO 205 colon 109% | DU-145 prostate 113% | K-562 leukemia 53.7% | MALME-3M melanoma 108% | MDA-MB-231 breast 78.9% | RXF 393 renal 94.9% | SF-268 CNS 100% | SF-539 CNS 89.5% | UACC-257 melanoma 97.3% | M14 melanoma 100%

COc1cccc(-c2nn(-c3ccccc3)cc2-c2ccnc(NCCCNS(=O)(=O)c3ccc(C(F)(F)F)cc3)c2)c1
active: HOP-92 NSCLC 5.37% | COLO 205 colon -1.71% | K-562 leukemia 8.17% | MDA-MB-231 breast 6.9% | RXF 393 renal -7.54%
inactive: NCI-H23 lung 28.6% | NCI-H226 lung 36.6% | NCI-H322M lung 68.6% | HOP-62 NSCLC 61.3% | NCI-H460 lung 25.4% | NCI-H522 lung 17.4% | A549/ATCC NSCLC 24.4% | 786-0 renal 16.1% | DU-145 prostate 59.6% | MALME-3M melanoma 25.8% | SF-268 CNS 43.9% | SF-295 CNS 14.5% | SF-539 CNS 46.4% | M14 melanoma 22.1%

COc1cc(-c2cc(-c3nc4ccc(F)cc4[nH]3)[nH]n2)cc(OC)c1OC
active: NCI-H226 lung -11.1% | HOP-62 NSCLC 8.23% | NCI-H522 lung 9.45% | K-562 leukemia 0.735% | MALME-3M melanoma 7.29%
inactive: NCI-H23 lung 15.8% | NCI-H322M lung 48.7% | NCI-H460 lung 33.5% | HOP-92 NSCLC 25.8% | A549/ATCC NSCLC 29% | 786-0 renal 53.7% | COLO 205 colon 20.9% | DU-145 prostate 35.5% | MDA-MB-231 breast 49.4% | RXF 393 renal 36.5% | SF-268 CNS 36.4% | SF-539 CNS 52.6% | UACC-257 melanoma 29.6% | M14 melanoma 21.5%

COc1cccc(NC(=O)c2sc3nc4c(cc3c2N)C(=O)CCC4)c1
inactive: NCI-H23 lung 21.8% | NCI-H226 lung 74.9% | NCI-H322M lung 56.5% | HOP-62 NSCLC 27.8% | HOP-92 NSCLC 57.3% | A549/ATCC NSCLC 22.5% | 786-0 renal 41.1% | DU-145 prostate 11.8% | MALME-3M melanoma 50.1% | MDA-MB-231 breast 14.7% | RXF 393 renal 41% | SF-268 CNS 39.2% | UACC-257 melanoma 66.5% | M14 melanoma 12.5%
active: NCI-H460 lung 1.73% | NCI-H522 lung -21.1% | COLO 205 colon 0.646% | K-562 leukemia 5.55% | SF-539 CNS -7.27%

O=Cc1nc2ccccc2[nH]1
inactive: NCI-H23 lung 97.9% | NCI-H226 lung 97.6% | NCI-H322M lung 110% | HOP-62 NSCLC 90.1% | NCI-H460 lung 109% | HOP-92 NSCLC 86.1% | NCI-H522 lung 84.8% | A549/ATCC NSCLC 84.5% | 786-0 renal 101% | COLO 205 colon 106% | DU-145 prostate 105% | K-562 leukemia 97.6% | MALME-3M melanoma 104% | MDA-MB-231 breast 94.9% | RXF 393 renal 112% | SF-268 CNS 104% | SF-295 CNS 101% | SF-539 CNS 97.5% | M14 melanoma 90.9%

NC1(N)C=CC2=C(C=C1)C1(N)C3=C(C=CC(N)(N)C=C3)N2C2(N)C3=C(C=CC(N)(N)C=C3)N1C1=C2C=CC(N)(N)C=C1
inactive: NCI-H23 lung 79.5% | NCI-H226 lung 97.7% | NCI-H322M lung 99.8% | HOP-62 NSCLC 89.8% | NCI-H460 lung 94.6% | HOP-92 NSCLC 70.3% | NCI-H522 lung 28.4% | A549/ATCC NSCLC 88.8% | 786-0 renal 84.3% | COLO 205 colon 104% | DU-145 prostate 97% | K-562 leukemia 81.7% | MALME-3M melanoma 103% | MDA-MB-231 breast 67.3% | RXF 393 renal 104% | SF-268 CNS 86.8% | SF-539 CNS 73.4% | UACC-257 melanoma 89.7% | M14 melanoma 94.5%

c1ccc2[nH]c(-c3cc(-c4ccc5c(c4)OCO5)n[nH]3)nc2c1
inactive: NCI-H23 lung 68.8% | NCI-H226 lung 70.7% | NCI-H322M lung 67.1% | HOP-62 NSCLC 62.6% | NCI-H460 lung 46.4% | HOP-92 NSCLC 119% | NCI-H522 lung 32.9% | A549/ATCC NSCLC 58.8% | 786-0 renal 55.7% | COLO 205 colon 70.3% | DU-145 prostate 69.1% | K-562 leukemia 36.3% | MALME-3M melanoma 38.2% | MDA-MB-231 breast 65% | RXF 393 renal 59.6% | SF-268 CNS 70.5% | SF-539 CNS 52.4% | UACC-257 melanoma 66.4% | M14 melanoma 45.8%

CC(C)=CCC/C(C)=C/CC/C(C)=C/CSC[C@H](NC(=O)CCCCCN1CCN(C)CC1)C(=O)NC1CCCCCC1
active: NCI-H460 lung 2.84% | COLO 205 colon -71% | K-562 leukemia -17.4% | MALME-3M melanoma -13.7% | MDA-MB-231 breast -89.1%
inactive: NCI-H23 lung 58.1% | NCI-H226 lung 82.1% | NCI-H322M lung 88.7% | HOP-62 NSCLC 91.7% | HOP-92 NSCLC 32.6% | NCI-H522 lung 59.8% | A549/ATCC NSCLC 64.2% | 786-0 renal 75.9% | DU-145 prostate 53% | RXF 393 renal 80.3% | SF-268 CNS 75.1% | SF-539 CNS 82.9% | UACC-257 melanoma 76.2% | M14 melanoma 83.7%

Reference: PubChem BioAssay (NCI)
